Test results taken from PubChem BioAssay AID1159580 (chemical genetic matrix, 2015).
Values joined by “and” are separate entries in the source; they are usually repeats but may differ in a detail not shown here. Equal values may be shown once. Out of some 5,500 compounds screened, about 2,000 (36%) were called active. About 18% were inconclusive and are not listed. Rule as the data show it: active = normalized growth mostly below about 0.91 (no sharp cut-off); inconclusive = no clear call, values can overlap the other calls; inactive = mostly above about 0.92. Some of the results follow.

Assay: chemical genetic growth profiling, strain panel (AID 1159580);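 also: tested at 20 µM; growth read once vehicle control cultures reached saturation at 30 °C; 1 = growth at the plate median or of vehicle wells; lower values mean less growth of the strain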
Conditions: S. cerevisiae deletion strains, growth OD

Measured: normalized growth

COc1cc([C@@H]2c3cc4c(cc3[C@H](O)[C@H]3COC(=O)[C@H]23)OCO4)cc(OC)c1OC
inactive: locus YAL013W, strain DEP1, active compounds read low 1.01 | locus YAL021C, strain ccr4, active compounds read low 1 | locus YAL026C, strain drs2, active compounds read low 1.03 | locus YAL030W, strain snc1, active compounds read low 1.01 | locus YBL061C, strain skt5, active compounds read low 1.01 | locus YBR009C, strain hhf1, active compounds read low 1.04 | locus YBR021W, strain FUR4, active compounds read low 1.01 | locus YBR023C, strain chs3, active compounds read low 1.01 | locus YBR171W, strain sec66, active compounds read low 1.01 | locus YBR229C, strain ROT2, active compounds read low 1.01 | locus YBR231C, strain swc5, active compounds read low 1.01 | locus YBR279W, strain paf1, active compounds read low 1.02 | locus YCL011C, strain gbp2, active compounds read low 1.01 | locus YCL016C, strain dcc1, active compounds read low 0.996 | locus YCL029C, strain bik1, active compounds read low 1.03 | locus YCL061C, strain MRC1, active compounds read low 1.02 | locus YCL069W, strain vba3, active compounds read low 1.01 | locus YCR088W, strain abp1, active compounds read low 1.01 | locus YDL005C, strain med2, active compounds read low 1.01 | locus YDL035C, strain GPR1, active compounds read low 1.01 | locus YDL040C, strain nat1, active compounds read low 1 | locus YDL074C, strain BRE1, active compounds read low 1.05 | locus YDL101C, strain DUN1, active compounds read low 1.02 | locus YDL134C, strain PPH21, active compounds read low 1.02 | locus YDL185W, strain tfp1, active compounds read low 1.01 | locus YDL192W, strain arf1, active compounds read low 1.01 | locus YDR001C, strain nth1, active compounds read low 1 | locus YDR069C, strain doa4, active compounds read low 1 | locus YDR101C, strain arx1, active compounds read low 1.01 | locus YDR137W, strain rgp1, active compounds read low 1.03 | locus YDR150W, strain NUM1, active compounds read low 1.01 | locus YDR159W, strain sac3, active compounds read low 0.987 | locus YDR162C, strain NBP2, active compounds read low 1.01 | locus YDR195W, strain ref2 0.971 | locus YDR297W, strain sur2, active compounds read low 1.01 | locus YDR318W, strain mcm21, active compounds read low 1.03 | locus YDR334W, strain swr1, active compounds read low 1.02 | locus YDR335W, strain msn5, active compounds read low 1.01 | locus YDR388W, active compounds read low 1.01 | locus YDR392W, strain spt3, active compounds read low 0.926 | locus YDR502C, strain sam2, active compounds read low 1 | locus YEL003W, strain gim4, active compounds read low 1.01 | locus YEL037C, strain rad23, active compounds read low 1.02 | locus YEL061C, strain CIN8 (second series), active compounds read low 1.01 | locus YEL061C, strain CIN8, active compounds read low 1 | locus YER015W, strain faa2, active compounds read low 1.02 | locus YER016W, strain bim1, active compounds read low 1 | locus YER110C, active compounds read low 1.01 | locus YER111C, strain swi4, active compounds read low 1.01 | locus YER155C, strain BEM2 (second series), active compounds read low 0.998 | locus YER155C, strain BEM2, active compounds read low 1.01 | locus YER167W, strain BCK2, active compounds read low 1.01 | locus YFR010W, strain ubp6, active compounds read low 1.02 | locus YGL078C, strain dbp3, active compounds read low 1 | locus YGL086W, strain mad1, active compounds read low 1 | locus YGL167C, strain pmr1, active compounds read low 1.01 | locus YGL173C, strain kem1, active compounds read low 1.04 | locus YGL227W, strain vid30, active compounds read low 1.01 | locus YGL240W, strain doc1, active compounds read low 1 | locus YGL248W, strain PDE1, active compounds read low 1.01 | locus YGL253W, strain hxk2, active compounds read low 0.982 | locus YGR078C, strain PAC10, active compounds read low 1.03 | locus YGR135W, strain pre9, active compounds read low 1.01 | locus YGR229C, strain SMI1, active compounds read low 1.03 | locus YGR252W, strain gcn5, active compounds read low 0.988 | locus YHR013C, strain ard1, active compounds read low 1 | locus YHR027C, strain rpn1, active compounds read low 1.01 | locus YHR030C, strain SLT2, active compounds read low 1.01 and 0.951 | locus YHR079C, strain IRE1 (second series), active compounds read low 1.02 | locus YHR079C, strain IRE1, active compounds read low 0.952 | locus YHR094C, strain hxt1, active compounds read low 1.01 | locus YHR129C, strain ARP1, active compounds read low 1.01 | locus YHR142W, strain chs7, active compounds read low 0.992 | locus YHR200W, strain rpn10, active compounds read low 1.01 | locus YIL066C, strain RNR3, active compounds read low 1.02 | locus YIL073C, strain SPO22, active compounds read low 1.02 | locus YIL125W, strain kgd1, active compounds read low 1.01 | locus YIR030C, strain dcg1, active compounds read low 1.01 | locus YJL092W, strain hpr5, active compounds read low 1.02 | locus YJL095W, strain BCK1 (second series), active compounds read low 1.01 | locus YJL095W, strain BCK1, active compounds read low 1.04 and 0.961 | locus YJL115W, strain asf1, active compounds read low 1.01 | locus YJL129C, strain trk1, active compounds read low 1.02 | locus YJL134W, strain LCB3, active compounds read low 1.01 | locus YJL154C, strain vps35, active compounds read low 0.999 | locus YJL164C, strain tpk1, active compounds read low 1.02 | locus YJL166W, strain qcr8, active compounds read low 1 | locus YJL168C, strain set2, active compounds read low 1.01 | locus YJL187C, strain SWE1 (second series), active compounds read low 1.04 | locus YJL187C, strain SWE1, active compounds read low 1.02 | locus YJR043C, strain POL32, active compounds read low 1.04 | locus YJR066W, strain TOR1, active compounds read low 0.927
